Compounds with a hit are over-represented: about 19% of the library has one in this group of screens.
MARV entry inh: inhibitors of Marburg virus binding or cell entry; Marburg virus pseudotyped entry inhibition, cell reporter; Potency, µM (top dose mostly 37.8 µM), inactives show at the top dose activity change, negative = inhibition, hits mostly inhibitors; actives 1.8% (n = 300,000); calls by dose curve; tested in HEK293 cells; also: potency is read from the fitted curve at half-maximal effect; % is scaled to controls: 0 for no effect and ±100 for the full control effect
CHX counter: affects cycloheximide protein synthesis inhibition readout, counter-screen | max response, % | actives 12% (n = 300,000) | AID 2314 | cell reporter, cycloheximide protein synthesis inhibition counterscreen; in the data active = max response mostly above about 13%, no sharp cut-off; inactive = mostly below about 14%; also: read at 38.3 µM for the half of the compounds with a filed dose; 0% is about no effect
Pf growth 96h: inhibits malaria parasite growth, 96 h; P. falciparum luciferase reporter growth, 96 h; Potency, µM (series often up to 28.7 µM), inactives show at the highest dose activity change, negative = inhibition, most hits filed as inhibitors; actives 6.9% (n = 320,000); AID 504834; also: potency is read from the fitted curve at half-maximal effect; % is scaled to controls: 0 for no effect and ±100 for the full control effect
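Luminescence readout: decreased luciferase signal marks inhibited growth of reporter-expressing P. falciparum in infected red cells (2% hematocrit, 0.05% parasitemia final), exposed to compound two generations (96 h, 37 C, 5% CO2).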
Shiga inhibitor: Shiga toxin inhibition; AID 2315; actives 9.2% (n = 290,000); inhibition, % at 38.7 µM; Vero cells, Shiga toxin protein synthesis inhibition reporter; in the data active = inhibition mostly above about 28%, no sharp cut-off; inactive = mostly below about 43%; also: 0% is about no effect
Lassa entry inh: blocks Lassa virus binding to or entry into cells | Lassa virus pseudotype entry inhibition, cell reporter | Potency, µM (top dose mostly 37.9 µM), for inactives: at the highest dose activity change, negative = inhibition, hits mostly inhibitors | actives 1.2% (n = 300,000) | AID 540256; calls by dose curve; tested in HEK293 cells; also: potency is read from the fitted curve at half-maximal effect; % is scaled to controls: 0 for no effect and ±100 for the full control effect; nearly all actives have a fitted effect of over 50% in size
Pf growth 48h: inhibits P. falciparum growth in the first generation, 48 h; P. falciparum luciferase growth in erythrocytes, 48 h; Potency, µM (titrated, usually from 28.7 µM), without a hit: top-dose activity change, negative = inhibition, hits mostly inhibitors; actives 5.9% (n = 310,000); AID 504832; also: potency is read from the fitted curve at half-maximal effect; % is scaled to controls: 0 for no effect and ±100 for the full control effect
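First compound was added to culture medium, then infected red cells at 0.1% parasitemia and 2% hematocrit (final). After incubation at 37 C under 5% CO2, luciferase detection reagent was dispensed and light output recorded.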
Starred values were filed as active, the others as inactive; i = inactive; ? = inconclusive; · = no result given; [ ] = another dose, or the depositor's remark. Unless noted, calls follow the shape of the dose curve; as a rule, active = well fitted inhibition curve with a large enough effect; inconclusive = small, poorly fitted or top-dose-only effect, or another doubt; inactive = no such curve, though single readings can be large or run the other way.

SMILES	MARV entry inh	CHX counter	Pf growth 96h	Shiga inhibitor	Lassa entry inh	Pf growth 48h
CCOC(=O)c1nn(-c2ccc(F)cc2)c(=O)c2c(N)scc12	-2%[46.1 µM]	19*	16%	19	2%[46.1 µM]	?
COc1ccc(Cn2c(C3CC3)nc3ccc(NC(=O)C4CC4)cc3c2=O)cc1	?	24*	-11%	84*	?	233%
CCCC(=O)Nc1ccc(C#Cc2ccccc2)cc1	-88%	51*	-34%	115*	?	52%
O=C(Nc1ccc2c(c1)OCCO2)C1CCN(C(=O)c2ccc(F)cc2)CC1	?	31*	45%	109*	11%	54%
Cc1cc(C=C2C(=O)c3ccccc3C2=O)c(C)n1-c1ccc(C(=O)O)cc1	?	8	88%	10	?	31%
CCN(C(C)=O)c1cnc(C=NNC(N)=S)c2ccccc12	?	·	·	·	8.9µM*	·
S=C(Nc1ccccc1)Nc1nc2ccccc2n1CCOc1ccc(Br)cc1	?	34*	4%	44*	15%	3.3µM*
Cn1c(-c2ccccc2)c[n+]2c1-c1ccccc1C2	·	11	?	2	·	0.59µM*
COc1ccc(-c2nc(CS(=O)CC(=O)NCc3ccc(C)cc3)c(C)o2)cc1OC (stereo not drawn)	·	2	11%	8	·	-12%
C/C(=N\NC(=O)c1nn(C)c(C)c1Br)c1ccc(NC(=O)c2ccoc2C)cc1	-10%	91*	-3%	93*	-18%	49%
CN1c2ccccc2N(C)C1c1ccc2c(c1)OCO2	?	-1	28%	6	?	4.7µM*
CCN1CCN(Cc2ccc(NC(=O)c3ccc(C)c(NC(=O)c4ccnnc4)c3)cc2C(F)(F)F)CC1	·	4	?	-9	·	50%
Cc1ccc(NC(=O)c2ccc(F)cc2)cc1S(=O)(=O)N1CCCCCC1	7.9µM*	-2	?	4	?	-16%
COc1ccc(C(=O)c2cn(Cc3ccc(F)cc3)c3c(F)cc(F)cc3c2=O)cc1	-21%[46.1 µM]	·	·	·	?	·
CC(=O)c1ccc(NC(=O)NC2CCCCCCC2)cc1	-4%[46.1 µM]	39*	?	95*	?	35%
NC(=O)C1(C(=O)O)OC1(c1ccc(Cl)cc1)c1ccccc1Cl (stereo not drawn)	?	·	·	·	10%[46.1 µM]	·
COc1cccc(C2CC(c3cccs3)=NN2C(=O)CCC(=O)O)c1OC (stereo not drawn)	?	11*	-14%	19	-7%[46.1 µM]	?
COC(=O)[C@@]1(Cc2ccc(OC)cc2)[C@H]2c3cc(C(=O)N4CCCC4)n(CCO)c3C[C@H]2CN1C(=O)c1ccccc1	3%	-1	4.7µM*	-13	-2%	?
COc1cc(/C=N/NC(=O)CN2CCOCC2)ccc1OCc1ccccc1	?	17	?	16	12%	-11%
CCOC(=O)c1c(C)[nH]c(C)c1C(=O)CSc1nnc(-c2ccncc2)n1C	8%	-4	2%	-11	7%	·
CCOC(=O)CNC(=O)c1sc(NC(=O)c2cccc(F)c2)nc1C	17%[46.1 µM]	26*	-50%	66*	?	·
O=C(NC1CCCCC1)NC1CCN(CC(=O)N2CCOCC2)CC1	9%	-4	23%	-6	9%	14%
O=C(N/N=C/c1cccc([N+](=O)[O-])c1)c1cc(-c2ccc3c(c2)OCO3)n[nH]1	?	3	-9%	-15	-9%	12%
Cc1cc(Nc2nnnn2-c2ccccc2)n(-c2ccccc2)n1	-6%	-2	9.3µM*	-17	-1%	32%
CSc1sc(C(=O)Nc2ccc(F)cc2F)c2c1C=CCC2	-16%[46.1 µM]	12	-3%	33	-3%	0%
SMILES	MARV entry inh	CHX counter	Pf growth 96h	Shiga inhibitor	Lassa entry inh	Pf growth 48h
CCC(C)C(=O)Nc1nnc(SCC(=O)Nc2ccc(F)cc2)s1 (stereo not drawn)	-23%	-2	12%	-8	-15%	0%
COCCN(C(C)=O)c1nnc(-c2ccccn2)s1	11%	18*	·	39	?	55%
O=C(CSCc1cccc(F)c1)NCc1ccccc1	0%[46.1 µM]	48*	2.1µM*	173*	29%	302%
O=C(COc1ccc(-c2nnc(N3CCCCC3)c3ccccc23)cc1)N1CCCCC1	?	-3	8.3µM*	-6	?	12µM*
Cc1cc(C)c(-c2nc3ccccc3s2)[nH]1	?	32*	144%	96*	?	171%
CCN(CC)c1ccc(/C=N/NC(=O)CN2CCCc3ccccc32)cc1	-25%	1	-27%	-11	-25%	-23%
O=C1C2C3C=CC(C3)C2C(=O)N1/N=C/c1ccc(-c2ccccc2[N+](=O)[O-])o1 (stereo not drawn)	?	32*	352%	66*	-22%	5%
Cc1sc2ncnc(N3CCC(C(=O)NNC(=O)c4ccccc4Cl)CC3)c2c1C	?	7	8.3µM*	-12	-2%	?
COc1ccc(S(=O)(=O)N(C(=O)c2ccco2)c2cc3sc(=O)oc3c3ccccc23)cc1	?	-2	44%	-4	?	?
CC(=O)Nc1ccc(C(=O)c2ccccc2)cc1	0%	16*	54%	34	?	33%
N#C/C(=N\Nc1ccc(F)cc1)C(=N)N1CCCCCC1	?	27*	-14%	58*	?	i
CN(C)c1ccc(N2CC(C)(C)C2=O)cc1	3%[46.1 µM]	33*	52%	44*	?	-3%
Cc1ccc(NC(=O)C2Cc3ccccc3CN2C(=O)c2ccco2)cc1S(=O)(=O)N(C)C (stereo not drawn)	-5%	31*	-10%	79*	5%	-14%
Cc1ccc(S(=O)(=O)N2CCOCC2)cc1C(=O)OCC(=O)N1CCCCC1	?	·	·	·	-1%	·
CN(CC(=O)NCc1ccccc1)S(=O)(=O)c1ccc2[nH]c3c(c2c1)CCCC3	·	·	·	·	-15%[46.1 µM]	·
CCOC(=O)N1CCN(C(=O)CSCC(=O)Nc2nc(-c3ccc(OC)cc3)cs2)CC1	?	10	?	-3	-19%	?
CCc1ccc(C(=O)c2cn(CC(=O)Nc3ccc4c(c3)OCCO4)c3ccc(F)cc3c2=O)cc1	-3%[46.1 µM]	·	·	·	-10%[46.1 µM]	·
CCOCCCNC(=O)c1c[nH]c2ccc(OCC)cc2c1=O	·	-1	-2%	21	·	2.3µM*
CC(=O)c1sc(NC(=O)C2CCN(c3ncnc4sc(C)c(C)c34)CC2)nc1-c1ccccc1	-6%	·	?	·	2%	9.3µM*
Cc1[nH]nc(-c2ccc(O)cc2O)c1-c1ccc(Cl)cc1	-13%	-6	4%	-23	-14%	39%
O=C(NC(=S)Nc1ccc(-c2nc3ncccc3o2)cc1)c1ccccc1F	?	14	-14%	3	0%	-12%
